Holding throughout (settings): mRNA level, 48 h; actives raise or lower the signal
Read-out in one assay: BCL2L11 (gene 10018)
The experiment in a line: LTEA_HepaRG_BCL2L11: Life Technologies and Expression Analysis (LTEA) Assay for Bcl-2 (BCL2L11) gene using HepaRG (AID 2283473). In outline:
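Cells were plated, cultured 48 h, switched to serum-free induction medium, then dosed in duplicate for 48 h at eight half-log concentrations up to 100 uM. Lysates underwent RNA isolation and TaqMan qRT-PCR; gain or loss versus DMSO was fitted.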

Read-out in assay [1]: Apolipoprotein A-V (APOA5) gene, APOA5 (gene 116519)
Description: LTEA_HepaRG_APOA5: Life Technologies and Expression Analysis (LTEA) Assay for Apolipoprotein A-V (APOA5) gene using HepaRG (AID 2283474). In outline:
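Human liver HepaRG cells are treated 48 h with test chemicals (100 uM top, half-log dilutions, 0.5% DMSO). APOA5 mRNA induction or loss is measured by qRT-PCR relative to vehicle.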

Read-out in assay [2]: Apoptosis regulator Bcl-2 (Homo sapiens) (UniProt P10415)
Description: LTEA_HepaRG_BCL2: Life Technologies and Expression Analysis (LTEA) Assay for Bcl-2 gene using HepaRG (AID 2283475). The essentials:
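Differentiated HepaRG cells in serum-free induction medium were exposed for 48 h to eight half-log concentrations up to 100 uM in 0.5% DMSO, in duplicate. BCL2 mRNA was quantified by TaqMan qRT-PCR normalised to ACTB, GAPDH and POLR2A, with bidirectional fitting versus DMSO.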

Read-out in assay [3]: Bcl-2 (BID) gene, BID (gene 637)
The experiment in a line: LTEA_HepaRG_BID: Life Technologies and Expression Analysis (LTEA) Assay for Bcl-2 (BID) gene using HepaRG (AID 2283476). The essentials: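 Differentiated HepaRG cells in serum-free induction medium were exposed in duplicate for 48 h to eight half-log concentrations up to 100 uM in 0.5% DMSO. BID mRNA was quantified by qRT-PCR, normalized to ACTB, GAPDH and POLR2A.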

Read-out in another assay: Caspase-3 (Homo sapiens) (UniProt P42574)
The experiment in a line: LTEA_HepaRG_CASP3: Life Technologies and Expression Analysis (LTEA) Assay for cysteine-aspartic acid protease (CASP3) using HepaRG (AID 2283477). The essentials:
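In HepaRG liver cells dosed for 48 h at up to 100 uM (eight-point, duplicate), CASP3 expression changes are scored by qRT-PCR. Activity is fitted in both directions with 0.5% DMSO as baseline.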

Read-out in assay [4]: Cytochrome P450 (CYP24A1), CYP24A1 (gene 1591)
The experiment in a line: LTEA_HepaRG_CYP24A1: Life Technologies and Expression Analysis (LTEA) Assay for Cytochrome P450 (CYP24A1) using HepaRG (AID 2283478). In outline:
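Human liver HepaRG cultures receive each chemical for 48 h across an eight-point half-log series topping at 100 uM in 0.5% DMSO. Induction or suppression of CYP24A1 mRNA is scored relative to vehicle after housekeeping-gene normalization.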

Read-out in assay [5]: Cytochrome P450 (CYP1A2), CYP1A2 (gene 1544)
The experiment in a line: LTEA_HepaRG_CYP1A2: Life Technologies and Expression Analysis (LTEA) Assay for Cytochrome P450 (CYP1A2) using HepaRG (AID 2283479). The essentials:
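Assesses CYP1A2 mRNA in human HepaRG liver cells after 48 h chemical exposure at up to 100 uM. Values come from qRT-PCR with bidirectional curve fitting relative to DMSO.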

Read-out in assay [6]: cysteine-aspartic acid protease (CASP8), CASP8 (gene 841)
The experiment in a line: LTEA_HepaRG_CASP8: Life Technologies and Expression Analysis (LTEA) Assay for cysteine-aspartic acid protease (CASP8) using HepaRG (AID 2283480). The essentials:
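HepaRG, 48 h exposure, duplicate wells; 8 conc, half-log from 100 uM, 0.5% DMSO. Serum-free induction medium. CASP8 mRNA by TaqMan qRT-PCR, norm. ACTB/GAPDH/POLR2A; gain/loss fitted vs DMSO.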

Read-out in assay [7]: Cytochrome P450 (CYP2B6), CYP2B6 (gene 1555)
Description: LTEA_HepaRG_CYP2B6: Life Technologies and Expression Analysis (LTEA) Assay for Cytochrome P450 (CYP2B6) using HepaRG (AID 2283481). The essentials: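 Using 48 h treatment of HepaRG cells in serum-free induction medium, concentrations spanned half-log steps from 100 uM in 0.5% DMSO vehicle. CYP2B6 mRNA induction or loss is scored by qRT-PCR against DMSO.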

Read-out in assay [8]: Cytochrome P450 2C19 (Homo sapiens) (UniProt P33261)
The experiment in a line: LTEA_HepaRG_CYP2C19: Life Technologies and Expression Analysis (LTEA) Assay for CYP2C19 using HepaRG (AID 2283482). The essentials:
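Human HepaRG liver cells received test chemicals for 48 h (highest 100 uM, half-log dilutions in 0.5% DMSO). CYP2C19 mRNA induction or loss is read by multiplexed qRT-PCR and fitted in both directions versus vehicle.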

Read-out in a further assay: CYP2C8 (gene 1558)
Description: LTEA_HepaRG_CYP2C8: Life Technologies and Expression Analysis (LTEA) Assay for CYP2C8 using HepaRG (AID 2283483). The essentials:
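CYP2C8 mRNA induction or loss, by qRT-PCR normalized to ACTB/GAPDH/POLR2A, is read in HepaRG cells after 48 h treatment. Concentrations run from 100 uM down in half-log dilutions, with 0.5% DMSO as vehicle and baseline.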

Read-out in another assay: CYP2C9 (gene 1559)
The experiment in a line: LTEA_HepaRG_CYP2C9: Life Technologies and Expression Analysis (LTEA) Assay for CYP2C9 using HepaRG (AID 2283484). The essentials: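 Cells plated 48 h, switched to serum-free induction medium, then treated in duplicate for 48 h at eight concentrations (max 100 uM, 0.5% DMSO). RNA then analysed by qRT-PCR for CYP2C9; curves fitted in both directions relative to DMSO.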

Read-out in a further assay: CYP2E1 (gene 1571)
Description: LTEA_HepaRG_CYP2E1: Life Technologies and Expression Analysis (LTEA) Assay for CYP2E1 using HepaRG (AID 2283485). The essentials: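 HepaRG cells in serum-free induction medium exposed 48 h to test chemicals, 8 half-log concentrations up to 100 uM in 0.5% DMSO, duplicate. CYP2E1 mRNA by qRT-PCR, normalized to ACTB, GAPDH, POLR2A; bidirectional fit versus DMSO.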

Read-out in another assay: CYP4A11 (gene 1579)
Description: LTEA_HepaRG_CYP4A11: Life Technologies and Expression Analysis (LTEA) Assay for CYP4A11 using HepaRG (AID 2283486). The essentials:
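Readout is CYP4A11 mRNA induction or suppression (qRT-PCR, ACTB/GAPDH/POLR2A normalization) in human HepaRG cells after 48 h chemical treatment, concentrations to 100 uM in 0.5% DMSO, fitted bidirectionally against vehicle.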

Read-out in assay [9]: Cytochrome P450 3A4 (Homo sapiens) (UniProt P08684)
The experiment in a line: LTEA_HepaRG_CYP3A4: Life Technologies and Expression Analysis (LTEA) Assay for CYP3A4 using HepaRG (AID 2283487). The essentials:
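Differentiated HepaRG cells in serum-free induction medium exposed in duplicate for 48 h to 8 half-log concentrations up to 100 uM in 0.5% DMSO. CYP3A4 mRNA measured by qRT-PCR normalized to ACTB, GAPDH and POLR2A; bidirectional fit versus DMSO.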

Read-out in assay [10]: DNA damage-inducible transcript 3 (DDIT3), DDIT3 (gene 1649)
The experiment in a line: LTEA_HepaRG_DDIT3: Life Technologies and Expression Analysis (LTEA) Assay for DNA damage-inducible transcript 3 (DDIT3) using HepaRG (AID 2283488). The essentials:
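Differentiated human HepaRG cells in serum-free induction medium were exposed in duplicate for 48 h to 8 concentrations (top 100 uM, half-log steps, 0.5% DMSO). DDIT3 mRNA measured by TaqMan qRT-PCR, normalized to ACTB/GAPDH/POLR2A; bidirectional fit versus DMSO.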

Read-out in assay [11]: Pro-epidermal growth factor (Homo sapiens) (UniProt P01133)
The experiment in a line: LTEA_HepaRG_EGF: Life Technologies and Expression Analysis (LTEA) Assay for Epidermal growth factor (EGF) using HepaRG (AID 2283489). In outline:
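EGF expression changes in human HepaRG cells are scored by bidirectional fitting relative to 0.5% DMSO controls. Chemicals are tested at eight half-log concentrations up to 100 uM for 48 h in serum-free induction medium.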

Read-out in assay [12]: Early growth response protein 1 (EGR1) transcription factor, EGR1 (gene 1958)
The experiment in a line: LTEA_HepaRG_EGR1: Life Technologies and Expression Analysis (LTEA) Assay for Early growth response protein 1 (EGR1) transcription factor using HepaRG (AID 2283490). In outline: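 Read-out is EGR1 mRNA level by qRT-PCR, normalized to three housekeeping genes and analysed for gain or loss of signal against 0.5% DMSO. Source cells: human HepaRG, treated 48 h at up to 100 uM in half-log dilutions.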

Read-out in assay [13]: Ezrin (EZR), EZR (gene 7430)
Description: LTEA_HepaRG_EZR: Life Technologies and Expression Analysis (LTEA) Assay for Ezrin (EZR) using HepaRG (AID 2283491). The essentials:
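Differentiated human HepaRG cells, 48 h after plating, were exposed in serum-free induction medium for 48 hours to eight half-log concentrations up to 100 uM in 0.5% DMSO. EZR mRNA was measured by TaqMan qRT-PCR, normalized to ACTB, GAPDH and POLR2A, and fitted bidirectionally against DMSO.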

Read-out in assay [14]: Cytochrome P450 3A7 (Homo sapiens) (UniProt P24462)
Description: LTEA_HepaRG_CYP3A7: Life Technologies and Expression Analysis (LTEA) Assay for CYP3A7 using HepaRG (AID 2283492). The essentials:
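Cells were thawed, plated, cultured 48 h, then treated for a further 48 h with chemicals (eight-point half-log series from 100 uM, 0.5% DMSO). RNA was isolated and CYP3A7 expression quantified by qRT-PCR normalised to ACTB, GAPDH and POLR2A.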

What is called AC50 is the concentration giving half of the maximal activity seen.

The source made the active and inactive calls. Rule for the calls: active = hit-call score of the fitted dose curve at least 0.9, where 1 is the maximum; inactive = score below 0.9.

Sequence of Caspase-3 (Homo sapiens) (P42574 whole entry, looked up): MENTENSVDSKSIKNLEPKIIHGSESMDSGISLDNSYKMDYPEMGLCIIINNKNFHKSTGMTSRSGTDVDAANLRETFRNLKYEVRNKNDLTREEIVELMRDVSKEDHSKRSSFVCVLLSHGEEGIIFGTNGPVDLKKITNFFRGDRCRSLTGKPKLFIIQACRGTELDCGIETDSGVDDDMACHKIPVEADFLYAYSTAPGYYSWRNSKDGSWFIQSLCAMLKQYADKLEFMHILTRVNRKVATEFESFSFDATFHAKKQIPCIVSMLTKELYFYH
Sequence of Cytochrome P450 3A7 (Homo sapiens) (P24462 whole entry, looked up): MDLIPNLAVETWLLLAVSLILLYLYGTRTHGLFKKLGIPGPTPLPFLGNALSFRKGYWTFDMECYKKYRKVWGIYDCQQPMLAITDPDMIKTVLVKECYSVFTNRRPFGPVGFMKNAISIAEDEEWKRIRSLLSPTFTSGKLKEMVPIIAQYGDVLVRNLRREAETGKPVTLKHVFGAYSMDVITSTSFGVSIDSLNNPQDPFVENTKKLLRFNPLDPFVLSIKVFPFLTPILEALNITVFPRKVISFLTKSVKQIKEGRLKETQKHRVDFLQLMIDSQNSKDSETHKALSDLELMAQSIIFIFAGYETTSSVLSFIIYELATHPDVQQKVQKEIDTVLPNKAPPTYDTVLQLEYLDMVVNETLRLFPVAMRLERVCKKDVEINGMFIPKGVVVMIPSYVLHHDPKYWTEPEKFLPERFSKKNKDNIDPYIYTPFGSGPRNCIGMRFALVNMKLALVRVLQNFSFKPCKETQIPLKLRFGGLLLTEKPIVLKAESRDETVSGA
Sequence of Apoptosis regulator Bcl-2 (Homo sapiens) (P10415 whole entry, looked up): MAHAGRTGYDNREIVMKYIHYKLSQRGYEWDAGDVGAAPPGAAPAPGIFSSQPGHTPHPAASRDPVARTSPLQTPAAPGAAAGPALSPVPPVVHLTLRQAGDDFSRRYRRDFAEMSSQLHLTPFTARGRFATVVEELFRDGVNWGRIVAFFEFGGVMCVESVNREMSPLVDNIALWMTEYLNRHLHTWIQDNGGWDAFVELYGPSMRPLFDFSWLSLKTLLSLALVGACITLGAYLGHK
Sequence of Cytochrome P450 3A4 (Homo sapiens) (P08684 whole entry, looked up): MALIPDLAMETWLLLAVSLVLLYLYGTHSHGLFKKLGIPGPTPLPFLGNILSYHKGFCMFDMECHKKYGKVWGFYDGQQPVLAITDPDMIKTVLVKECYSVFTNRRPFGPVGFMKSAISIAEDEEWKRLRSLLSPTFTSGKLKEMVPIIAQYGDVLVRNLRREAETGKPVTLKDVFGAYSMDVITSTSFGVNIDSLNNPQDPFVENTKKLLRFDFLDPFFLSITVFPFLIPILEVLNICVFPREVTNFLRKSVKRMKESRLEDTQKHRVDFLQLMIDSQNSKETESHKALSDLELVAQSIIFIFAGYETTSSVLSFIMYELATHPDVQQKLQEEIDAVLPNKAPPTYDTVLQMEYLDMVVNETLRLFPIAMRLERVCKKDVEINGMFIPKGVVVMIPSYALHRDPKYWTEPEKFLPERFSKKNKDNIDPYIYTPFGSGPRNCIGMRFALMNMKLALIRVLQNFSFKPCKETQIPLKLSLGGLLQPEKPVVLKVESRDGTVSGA
Sequence of Cytochrome P450 2C19 (Homo sapiens) (P33261 whole entry, looked up): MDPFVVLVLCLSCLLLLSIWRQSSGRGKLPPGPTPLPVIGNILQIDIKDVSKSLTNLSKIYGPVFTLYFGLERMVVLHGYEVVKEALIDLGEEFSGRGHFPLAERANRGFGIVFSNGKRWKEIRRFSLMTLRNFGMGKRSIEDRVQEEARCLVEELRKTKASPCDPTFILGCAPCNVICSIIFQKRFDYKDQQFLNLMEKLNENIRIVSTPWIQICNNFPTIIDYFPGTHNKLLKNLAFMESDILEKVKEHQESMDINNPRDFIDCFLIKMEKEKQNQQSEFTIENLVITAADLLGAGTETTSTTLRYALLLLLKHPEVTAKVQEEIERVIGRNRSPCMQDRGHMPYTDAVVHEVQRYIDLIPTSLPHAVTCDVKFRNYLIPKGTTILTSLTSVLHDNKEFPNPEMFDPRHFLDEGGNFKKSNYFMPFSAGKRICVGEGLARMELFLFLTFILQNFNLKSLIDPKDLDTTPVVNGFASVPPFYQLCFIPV

As to `O=C(O)CCN(C1(C(=O)NO)CCCC1)S(=O)(=O)c1ccc(Oc2ccc(F)cc2)cc1`, the compound was classed as inactive (with BCL2L11 (gene 10018); in assay [1]; in assay [2]; in assay [3]; with Caspase-3 (Homo sapiens); in [4]). Moreover, the compound was classed as inactive (in assay [5]; in assay [6]; in assay [7]; in [8]; with CYP2C8 (gene 1558); with CYP2C9 (gene 1559)). The compound was classed as inactive (in the assay with CYP2E1 (gene 1571); with CYP4A11 (gene 1579); in assay [10]; in assay [11]; in assay [12]; in assay [13]). Further, the call in [14] was inactive. Besides, the AC50 in assay [9] is 22.8 µM (active).
On to `Cc1ccc(S(=O)(=O)O)cc1C`, for which the result (with BCL2L11 (gene 10018); in assay [1]; in [2]; in assay [3]; with Caspase-3 (Homo sapiens); in [4]) was inactive. Moreover, the call (in [5]; in [6]; in assay [7]; in [8]; in the assay with CYP2C8 (gene 1558); with CYP2C9 (gene 1559)) was inactive. Besides, the call (in the assay with CYP2E1 (gene 1571); with CYP4A11 (gene 1579); in assay [9]; in [10]; in [11]; in assay [12]) was inactive. The outcome in assay [13] and in assay [14] was inactive.
For the compound `CCOCCO`, the compound was classed as inactive (with BCL2L11 (gene 10018); in assay [1]; in [2]; in assay [3]; with Caspase-3 (Homo sapiens); in [4]). Further, the compound was called inactive (in [5]; in [6]; in assay [7]; in [8]; with CYP2C8 (gene 1558); with CYP2C9 (gene 1559)). Moreover, the compound was called inactive (in the assay with CYP2E1 (gene 1571); with CYP4A11 (gene 1579); in assay [9]; in [10]; in [11]; in assay [12]). In addition, the outcome in assay [13] and in assay [14] was inactive.

Values taken from PubChem BioAssay (EPA / NIEHS).
